According to the supplement of paper PMC13094657:
± gives the standard deviation of the averaged measurements.

Assays:
MDA-MB-231 [1] = assay: cell viability relative to vehicle unstimulated control (fraction); higher = more viable cells; settings: pre-treatment time: 18 h then 24 h IFNg/TNF
MDA-MB-231 [2] = assay: kynurenine production, fold change vs DMSO IFNg/TNF control; higher = more kynurenine produced (less inhibition); settings: pre-treatment time: 18 h then 24 h IFNg/TNF
Method in brief: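 After trichloroacetic acid and p-dimethylaminobenzaldehyde treatment, supernatants were read at 492 nm, with 0–100 μM standards. These came from MDA-MB-231 cells (7 × 10^4/well, 96-well plates) pre-treated 18 h with natural products in 0.1% DMSO and then exposed 24 h to IFNγ (1 U/ml) and TNF (6.25 ng/ml) at 37°C. Values for kynurenine production are fold changes over same-plate cytokine-stimulated vehicle wells, averaged over duplicate plates in the first screening round.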
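For cell viability relative to vehicle unstimulated control in this document: viability of the cells left after supernatant collection, read with Deep Blue dye added for 4 h, as absorbance at 570 nm minus 600 nm.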

Row | SMILES | cell viability (MDA-MB-231 [1]) | kynurenine production (MDA-MB-231 [2])
1 | CC1=CC23C(=O)C(C=C4COC(C)(C)OC4C24OC(C)(C)OC14)C1C(CC3C)C1(C)C (stereo unspecified) [Ingenol-3,4,5,20-diacetonide] (compound dose: 10 uM) | 1.09 ± 0.23 | 0.893 ± 0.14
2 | CC1(C)CC[C@]2(C(=O)O[C@@H]3O[C@H](CO)[C@@H](O)[C@H](O)[C@H]3O)CC[C@]3(C)C(=CC[C@@H]4[C@@]5(C)CC[C@H](O[C@@H]6O[C@H](CO)[C@@H](O)[C@H](O[C@@H]7O[C@H](CO)[C@@H](O)[C@H](O)[C@H]7O)[C@H]6O[C@@H]6O[C@H](CO)[C@@H](O)[C@H](O)[C@H]6O)[C@@](C)(CO)[C@@H]5CC[C@]43C)[C@@H]2C1 [Araloside VII] (compound dose: 10 uM) | 0.941 ± 0.026 | 0.825 ± 0.13
3 | COC(=O)c1cccnc1 [Methyl nicotinate] (compound dose: 10 uM) | 0.974 ± 0.037 | 0.874 ± 0.23
4 | CC1(C)CC[C@]2(C(=O)O[C@@H]3O[C@H](CO)[C@@H](O)[C@H](O)[C@H]3O)CC[C@]3(C)C(=CC[C@@H]4[C@@]5(C)CC[C@H](O[C@@H]6O[C@H](C(=O)O)[C@@H](O[C@@H]7O[C@@H](CO)[C@H](O)[C@H]7O)[C@H](O)[C@H]6O)C(C)(C)[C@@H]5CC[C@]43C)[C@@H]2C1 [Araloside A] (compound dose: 10 uM) | 1.05 ± 0.032 | 1.31 ± 0.014
5 | CC1CCC(C(C)C)C(O)C1 (single isomer, unassigned; (-)) [(-)-Menthol] (compound dose: 10 uM) | 0.899 ± 0.076 | 0.988 ± 0.27
6 | CC(=O)OC(CC12C3C(C(C)C)CCC1(C)C1CCC4(CCCC42)N3C1)C(=O)C1(C)COC2(C)CCC1O2 (stereo unspecified) [Daphniphylline] (compound dose: 10 uM) | 1.01 ± 0.027 | 0.75 ± 0.079
7 | C=C(C)[C@@H]1CC=C(CO)CC1 [(S)-(-)-Perillyl alcohol] (compound dose: 10 uM) | 0.984 ± 0.02 | 1.19 ± 0.25
8 | O=C(O)C1=CO[C@@H](O[C@@H]2O[C@H](CO)[C@@H](O)[C@H](O)[C@H]2O)[C@H]2[C@@H]1C=C[C@]2(O)CO [Monotropein] (compound dose: 10 uM) | 0.866 ± 0.046 | 0.846 ± 0.13
9 | CC1CCC2(O)C(C)(C)C3CCC2(C)C1C3 (stereo unspecified) [Patchouli alcohol] (compound dose: 10 uM) | 0.994 ± 0.013 | 1.04 ± 0.064
10 | CC(=O)O[C@@H]1C[C@@]23C[C@@]24CC[C@H](O[C@@H]2OC[C@@H](O)[C@H](O)[C@H]2O)C(C)(C)[C@@H]4CC[C@H]3[C@]2(C)C[C@@H]3O[C@]4(C[C@@H](C)[C@@H]3[C@@]12C)OC[C@@]1(C)O[C@@H]41 [26-Deoxyactein] (compound dose: 10 uM) | 0.9809 ± 0.0077 | 0.911 ± 0.22
11 | O=c1cc(-c2ccc(O)c(O)c2)oc2c([C@@H]3O[C@H](CO)[C@@H](O)[C@H](O)[C@H]3O)c(O)cc(O)c12 [Orientin] (compound dose: 10 uM) | 0.922 ± 0.069 | 0.918 ± 0.1
12 | C=C(C)[C@@H]1CC[C@@H](C)[C@@H]2CCC(C)=C[C@@H]21 [Amorpha-4,11-diene] (compound dose: 10 uM) | 1.01 ± 0.06 | 0.961 ± 0.19
13 | C[C@@]12C[C@H](c3ccoc3)O[C@@]13C[C@H](OC3=O)[C@H]1[C@H]2C[C@@H]2C[C@H]1C(=O)O2 [Diosbulbin B] (compound dose: 10 uM) | 0.78 ± 0.24 | 0.779 ± 0.13
14 | C=C1C[C@]23C[C@@]1(O)CC[C@H]2[C@@]12C=C[C@H](O)[C@@](C)(C(=O)O1)[C@H]2[C@@H]3C(=O)O [Gibberellic acid] (compound dose: 10 uM) | 0.951 ± 0.013 | 0.799 ± 0.11
15 | CC(=O)OC(C)(C)CCC(=O)[C@](C)(O)[C@H]1[C@H](O)C[C@@]2(C)[C@@H]3CC=C4[C@@H](C[C@H](O)[C@@H](O)C4(C)C)[C@]3(C)C(=O)C[C@]12C [Cucurbitacin IIa] (compound dose: 10 uM) | 0.939 ± 0.036 | 0.778 ± 0.07
16 | C=C1[C@H](OC(=O)c2cccnc2)C[C@H]2[C@@H](/C=C(\C)C(=O)[C@@]3(OC(C)=O)C[C@H](C)[C@H](OC(=O)c4ccccc4)[C@@H]3[C@H]1OC(C)=O)C2(C)C [Euphorbia factor L9] (compound dose: 10 uM) | 1.07 ± 0.095 | 0.226 ± 0.028
17 | CC(=O)O[C@@H]1[C@@H](O)[C@H](O[C@H]2CC[C@]34C[C@]35CC[C@]3(C)[C@@H]([C@@]6(C)CC[C@@H](C(C)(C)O)O6)[C@@H](O)C[C@@]3(C)[C@@H]5C[C@H](O[C@@H]3O[C@H](CO)[C@@H](O)[C@H](O)[C@H]3O)[C@H]4C2(C)C)OC[C@H]1O [Isoastragaloside II] (compound dose: 10 uM) | 0.99 ± 0.011 | 0.968 ± 0.029
18 | CC12CCC(CC1=O)C2(C)C (stereo unspecified) [Camphor] (compound dose: 10 uM) | 0.977 ± 0.016 | 0.832 ± 0.21
